Marburg entry inh – inhibitors of Marburg virus binding or cell entry; Marburg virus pseudotyped entry inhibition, cell reporter; Potency, µM (highest dose often 37.8 µM), without a hit: at the top dose activity change, negative = inhibition, actives largely listed as inhibitors; 300,000 compounds, 1.8% hits; calls by dose curve; tested in HEK293 cells; also: potency is read from the fitted curve at half-maximal effect; % is scaled to controls: 0 for no effect and ±100 for the full control effect
HCV inh – inhibitors of hepatitis C virus infection; Huh7.5.1 HCVcc-Cre infection, luciferase reporter, 44 h; Potency, µM (highest dose often 41.8 µM), without a hit: at the top dose activity change, negative = inhibition, hits mostly inhibitors; 340,000 compounds, 3.4% hits; AID 651820; active = well fitted inhibition curve with a large enough effect; inconclusive = small, poorly fitted or top-dose-only effect, or another doubt; inactive = no such curve, though single readings can be large or run the other way; also: potency is read from the fitted curve at half-maximal effect; % is scaled to controls: 0 for no effect and ±100 for the full control effect
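Antiviral activity was scored by luciferase reporter output from cells infected with HCVcc-Cre (~0.5 moi) in presence of compound, 44 h infection period, cells seeded 1,000/well 4 h prior.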
FMDV inh – blocks foot and mouth disease virus. 410,000 compounds, 1.2% hits. FMDV antiviral cell-based qHTS. Potency, µM (highest dose often 57.9 µM), for the others: top-dose activity change, negative = inhibition, actives largely listed as inhibitors; calls by dose curve; tested in HEK293T cells; also: read-out not given here; potency is read from the fitted curve at half-maximal effect; % is scaled to controls: 0 for no effect and ±100 for the full control effect; nearly all actives have a fitted effect of over 45% in size
Shiga inhibitor – Shiga toxin inhibition; inhibition, % at 38.7 µM; 290,000 compounds, 9.2% hits; AID 2315; Vero cells, Shiga toxin protein synthesis inhibition reporter; in the data active = inhibition mostly above about 28%, no sharp cut-off; inactive = mostly below about 43%; also: 0% is about no effect
LASV entry inh – blocks Lassa virus binding to or entry into cells; Potency, µM (series often up to 37.9 µM), without a hit: at the top dose activity change, negative = inhibition, hits mostly inhibitors; 300,000 compounds, 1.2% hits; AID 540256; Lassa virus pseudotype entry inhibition, cell reporter; calls by dose curve; tested in HEK293 cells; also: potency is read from the fitted curve at half-maximal effect; % is scaled to controls: 0 for no effect and ±100 for the full control effect; nearly all actives have a fitted effect of over 50% in size
Cycloheximide cs – counter-screen hit for Shiga toxin inhibitors, cycloheximide; AID 2314; max response, %; 300,000 compounds, 12% hits; cell reporter, cycloheximide protein synthesis inhibition counterscreen; in the data active = max response mostly above about 13%, no sharp cut-off; inactive = mostly below about 14%; also: read at 38.3 µM for the half of the compounds with a filed dose; 0% is about no effect
An asterisk follows results filed as active; u = inconclusive; x = no result given; ! = not active in a repeat; [ ] = another dose, or the depositor's remark. This is a sample that favours compounds with a hit; in the whole collection about 13% have one here.

SMILES	Marburg entry inh	HCV inh	FMDV inh	Shiga inhibitor	LASV entry inh	Cycloheximide cs
CN1Cc2sc(NC(=S)NC(=O)c3ccccc3)c(C#N)c2CC1(C)C	u	u	u	56	u	47*
O=CC(O)C(O)C(O)C(O)CO (stereo not given)	x	x	x	1	x	-8
COc1ccc2cc(-c3c(-c4ccncc4)nc(-c4ccc(S(C)(=O)=O)cc4C)n3C)ccc2c1	x	x	x	x	7.9µM*	x
CCOc1ccc(Cl)cc1S(=O)(=O)N1CCC(C(=O)NCc2cccnc2)CC1	u	3%	-2%	7	9%[46.1 µM]	-7
O=c1oc2ccccc2c(O)c1C=NCc1ccccn1	-12%	5%	7%	8	u	8
COc1ccc(N=CC2=C(O)CCCC2=O)cc1	1%	15%	29%	76*	-17%	37*
OCCNCCCOc1ccc(Cl)cc1Br	21µM*	-13%	-26%	31	-7%	13
CCCOC(=O)c1ccc(NC(=O)CSC2=Nc3ccccc3C3CC=NN23)cc1 (stereo not given)	-3%	3%	-8%	-6	2%	5
FC(F)(F)c1cccc(N2CCN(C(=S)NC3CCCC3)CC2)c1	u	32µM*	20µM*	22	-26%	1
O=C(NCc1ccccn1)c1cc(S(=O)(=O)N2CCCCC2)ccc1Cl	x	-5%	-19%	x	x	x
COc1ccc(CCNC(=O)CC(C)S(=O)(=O)c2ccc3c(c2)NC(=O)CO3)cc1OC (stereo not given)	x	10%	-11%	-3	x	-3
Cc1ccc(C(=O)/C=C\NCc2ccccc2)cc1	u	-15%	10%	86*	1%	75*
COc1ccc(C=C2SC(=S)N(CCCN3CCOCC3)C2=O)c(OC)c1	x	x	-27%	x	x	x
Cc1ccc(NC(=O)c2sc3nc(-c4ccc(F)cc4)ccc3c2N)cc1F	u	x	21%	x	23%[46.1 µM]	x
c1cnc2nc(-c3ccc4c(c3)OCO4)cn2c1	u	1%	45%	38*	-29%	35*
COC(=O)c1sc(C(C)(C)C)cc1CS(=O)(=O)c1ccc(Cl)cc1	x	-27%	u	1	x	-2
CCN(CC)c1ccc(NC(=O)c2ccc(Br)o2)c(C)c1	-21%	u	13%	28*	11%[14.3 µM]	16
C/C(=N/Nc1nc(C)c(C)s1)c1cccc([N+](=O)[O-])c1	x	u	47%	30*	x	30*
O=C(COc1cccc(C(F)(F)F)c1)Nc1ccc(S(=O)(=O)N2CCCCC2)cc1	-27%[46.1 µM]	25µM*	u	x	u	x
O=C(CSc1cccc2cccnc12)Nc1ccccc1F	6%[46.1 µM]	7%	18%	22	-10%[46.1 µM]	16*
COc1ccccc1OCC(=O)Nc1cc(S(=O)(=O)N2CCCCC2)ccc1N1CCCCC1	u	25µM*	u	-2	u	1
CCOc1ccccc1/C=C\c1nc(O)c([N+](=O)[O-])c(=O)[nH]1	x	10%	-2%	-13	x	-4
CC[C@H](C)C(N)C(=O)O (stereo not given in full)	x	x	x	-4	x	-2
O=C(NNC(=S)Nc1ccccc1)c1cccc(Br)c1	18%	5%	63%	33	u	26*
CCN(CC)S(=O)(=O)c1cccc(NC(=O)Nc2cccc(C(F)(F)F)c2)c1	15µM*	2µM*	18µM*	-7	16µM*	5
SMILES	Marburg entry inh	HCV inh	FMDV inh	Shiga inhibitor	LASV entry inh	Cycloheximide cs
COC(=O)C1=CN(C(C)C)C=C(C(=O)OC)C1c1cc2c(cc1Br)OCO2	0%	-12%	-26%	-16	-19%	-6
COc1ccc(-c2oc(=O)c3cc(OC)c(OC)cc3c2/C=C/c2ccc(F)cc2)cc1	x	u	-11%	x	x	x
COc1ccc(CN=C(N)N=C(N)N)cc1Cl	-17%[14.2 µM]	u	-8%	-14	u	-1
CCOC(=O)c1ccc(N)cc1	x	11%	0%	x	x	x
COC(=O)c1cc(C)sc1NC(=S)N1CCN(CCc2ccccc2)CC1	u	2%	-23%	-12	16%	2
Nc1cc([N+](=O)[O-])ccc1Nc1ccccc1	u	-7%	u	2	u	17
CN(c1ccc(C(=O)Nc2ccc3c(c2)OCO3)cc1)S(C)(=O)=O	x	u	9%	62*	x	33*
CCOc1ccc(N/C(SC)=C(/C#N)C(N)=O)cc1	-36%	x	14%	24	21%[14.3 µM]	-3
O=C(Cc1ccc([N+](=O)[O-])cc1)NC1CCCCCC1	x	u	-13%	11	x	6
O=C(Nc1ccccc1C(=O)N1CCOCC1)c1cccc(S(=O)(=O)N2CCCC2)c1	2%	3%	-11%	13	17%	-3
O=C1CC[C@H](O)CCN1[C@H](CSc1ccccc1)Cc1ccccc1	x	u	15%	7	x	5
CSc1ccccc1NC(=O)CN(C)Cc1c(O)ccc2ccccc12	-3%[46.1 µM]	3%	3%	-1	7%	-6
Cc1ccc(-c2ccc3nnc(SCC(=O)NCC4CCCO4)n3n2)cc1 (stereo not given)	x	-15%	-3%	-16	x	-3
CC1=C(n2nnc([N+](=O)[O-])n2)C(c2cccnc2)C(C#N)=C(N)O1 (stereo not given)	u	-15%	u	5	u	6
CC(C)c1ccc(NC(=S)NC2CCCCCC2)cc1	u	-3%	45%	69*	u	32*
CCN(CC)CCn1c(SCC(=O)Nc2cccc(OC)c2)nc2c(sc3ccccc32)c1=O	u	1.8µM*	-16%	-4	u	-6
COc1ccc(NC(=O)C2CC(=O)OC2(C)C)cc1 (stereo not given)	7%	7%	x	11	-23%	-4
COc1ccc(OC)c(CN2CCN(Cc3ccc(OC)c(OC)c3OC)CC2)c1	x	x	-16%	x	x	x
CCC(C)C(=O)Nc1nc2ccc(S(C)(=O)=O)cc2s1 (stereo not given)	u	-7%	0%	37*	17%	20*
CC(C)(C)OC(=O)N1CCC(CC2CC(c3ccc(Cl)cc3)=NO2)(C(=O)NCC2CCCCC2)CC1 (stereo not given)	x	21%	-20%	47*	x	32*
Cc1ccc(/C=N\NC(=O)c2csnn2)cc1	u	3%	-35%	98*	11%	30*
COc1ccc(C(=O)/C(C#N)=N/Nc2ccc([N+](=O)[O-])cc2)cc1	x	1.6µM*	u	-3	x	-1
COc1ccc(-c2[nH]ncc2C(=O)NCc2ccc(F)cc2)cc1	-3%[46.1 µM]	x	-9%	x	x	x
COc1ccc(-n2c(C)cc(C(=O)NC3CCCCC3)c2C)cc1	-2%	18%	x	94*	16%	58*
COc1ccc(NC(=O)N(C)C[C@H]2Oc3c(NS(=O)(=O)c4ccc(OC)cc4)cccc3C(=O)N([C@H](C)CO)C[C@@H]2C)cc1	x	-4%	38%	x	x	x
